# Source: PubChem BioAssay AID1159580 (chemical genetic matrix, 2015)
# Hit rate of the full screen: of about 5,500 compounds, about 2,000 (36%) were called active. Another 18% or so got no clear call; they are omitted. The list shows a part of the results. Unmarked numbers belong to inactive results. No stated cut-off is given here; in the data, active means normalized growth mostly below about 0.91 (no sharp cut-off); inconclusive means no clear call, values can overlap the other calls; inactive means mostly above about 0.92.
# Test: chemical genetic growth profiling, strain panel (AID 1159580);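 further: tested at 20 µM; growth read once vehicle control cultures reached saturation at 30 °C; 1 = growth at the plate median or of vehicle wells; lower values mean less growth of the strain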
# Details: S. cerevisiae deletion strains, growth OD
smiles,measurement,setting,value
CC1(C)C=CC(=O)[C@@]2(C)C1CC(=O)[C@]1(C)C2CC[C@@]2(C)[C@H](c3ccoc3)OC(=O)C3OC321 (stereo partly drawn),normalized growth,"locus YAL021C, strain ccr4, active compounds read low",0.977
same,normalized growth,"locus YAL026C, strain drs2, active compounds read low",1
same,normalized growth,"locus YAL030W, strain snc1, active compounds read low",0.995
same,normalized growth,"locus YBL061C, strain skt5, active compounds read low",0.998
same,normalized growth,"locus YBR009C, strain hhf1, active compounds read low",0.984
same,normalized growth,"locus YBR021W, strain FUR4, active compounds read low",1
same,normalized growth,"locus YBR023C, strain chs3, active compounds read low",0.983
same,normalized growth,"locus YBR171W, strain sec66, active compounds read low",1.01
same,normalized growth,"locus YBR229C, strain ROT2, active compounds read low",0.944
same,normalized growth,"locus YBR231C, strain swc5, active compounds read low",1
same,normalized growth,"locus YBR279W, strain paf1, active compounds read low",0.988
same,normalized growth,"locus YCL011C, strain gbp2, active compounds read low",0.996
same,normalized growth,"locus YCL016C, strain dcc1, active compounds read low",0.99
same,normalized growth,"locus YCL029C, strain bik1, active compounds read low",0.96
same,normalized growth,"locus YCL061C, strain MRC1, active compounds read low",1.01
same,normalized growth,"locus YCL069W, strain vba3, active compounds read low",0.995
same,normalized growth,"locus YCR088W, strain abp1, active compounds read low",1
same,normalized growth,"locus YDL005C, strain med2, active compounds read low",0.996
same,normalized growth,"locus YDL035C, strain GPR1, active compounds read low",0.945
same,normalized growth,"locus YDL040C, strain nat1, active compounds read low",0.996
same,normalized growth,"locus YDL074C, strain BRE1, active compounds read low",0.926
same,normalized growth,"locus YDL101C, strain DUN1, active compounds read low",0.967
same,normalized growth,"locus YDL185W, strain tfp1, active compounds read low",0.966
same,normalized growth,"locus YDL192W, strain arf1, active compounds read low",0.94
same,normalized growth,"locus YDR001C, strain nth1, active compounds read low",0.992
same,normalized growth,"locus YDR069C, strain doa4, active compounds read low",0.976
same,normalized growth,"locus YDR101C, strain arx1, active compounds read low",0.93
same,normalized growth,"locus YDR137W, strain rgp1, active compounds read low",0.843 (active)
same,normalized growth,"locus YDR159W, strain sac3, active compounds read low",0.954
same,normalized growth,"locus YDR162C, strain NBP2, active compounds read low",0.953
same,normalized growth,"locus YDR195W, strain ref2",1.03
same,normalized growth,"locus YDR297W, strain sur2, active compounds read low",0.983
same,normalized growth,"locus YDR318W, strain mcm21, active compounds read low",0.969
same,normalized growth,"locus YDR334W, strain swr1, active compounds read low",1
same,normalized growth,"locus YDR335W, strain msn5, active compounds read low",1
same,normalized growth,"locus YDR388W, active compounds read low",0.982
same,normalized growth,"locus YDR392W, strain spt3, active compounds read low",0.982
same,normalized growth,"locus YDR502C, strain sam2, active compounds read low",0.983
same,normalized growth,"locus YEL003W, strain gim4, active compounds read low",0.994
same,normalized growth,"locus YEL037C, strain rad23, active compounds read low",1
same,normalized growth,"locus YEL061C, strain CIN8 (second series), active compounds read low",0.997
same,normalized growth,"locus YEL061C, strain CIN8, active compounds read low",0.971
same,normalized growth,"locus YER015W, strain faa2, active compounds read low",0.982
same,normalized growth,"locus YER016W, strain bim1, active compounds read low",0.985
same,normalized growth,"locus YER110C, active compounds read low",0.959
same,normalized growth,"locus YER111C, strain swi4, active compounds read low",1
same,normalized growth,"locus YER155C, strain BEM2 (second series), active compounds read low",1.01
same,normalized growth,"locus YER155C, strain BEM2, active compounds read low",0.998
same,normalized growth,"locus YER167W, strain BCK2, active compounds read low",0.959
same,normalized growth,"locus YFR010W, strain ubp6, active compounds read low",1.01
same,normalized growth,"locus YGL078C, strain dbp3, active compounds read low",1.02
same,normalized growth,"locus YGL086W, strain mad1, active compounds read low",0.979
same,normalized growth,"locus YGL167C, strain pmr1, active compounds read low",0.991
same,normalized growth,"locus YGL173C, strain kem1, active compounds read low",0.994
same,normalized growth,"locus YGL227W, strain vid30, active compounds read low",0.994
same,normalized growth,"locus YGL240W, strain doc1, active compounds read low",0.99
same,normalized growth,"locus YGL248W, strain PDE1, active compounds read low",0.974
same,normalized growth,"locus YGL253W, strain hxk2, active compounds read low",0.994
same,normalized growth,"locus YGR078C, strain PAC10, active compounds read low",0.981
same,normalized growth,"locus YGR135W, strain pre9, active compounds read low",1.03
same,normalized growth,"locus YGR252W, strain gcn5, active compounds read low",0.966
same,normalized growth,"locus YHR013C, strain ard1, active compounds read low",0.968
same,normalized growth,"locus YHR027C, strain rpn1, active compounds read low",0.979
same,normalized growth,"locus YHR030C, strain SLT2, active compounds read low",0.98
same,normalized growth,"locus YHR079C, strain IRE1 (second series), active compounds read low",0.975
same,normalized growth,"locus YHR094C, strain hxt1, active compounds read low",0.967
same,normalized growth,"locus YHR129C, strain ARP1, active compounds read low",0.98
same,normalized growth,"locus YHR142W, strain chs7, active compounds read low",0.999
same,normalized growth,"locus YHR200W, strain rpn10, active compounds read low",0.986
same,normalized growth,"locus YIL066C, strain RNR3, active compounds read low",0.904
same,normalized growth,"locus YIL073C, strain SPO22, active compounds read low",1.01
same,normalized growth,"locus YIL125W, strain kgd1, active compounds read low",0.968
same,normalized growth,"locus YIR030C, strain dcg1, active compounds read low",0.969
same,normalized growth,"locus YJL092W, strain hpr5, active compounds read low",0.999
same,normalized growth,"locus YJL095W, strain BCK1 (second series), active compounds read low",0.985
same,normalized growth,"locus YJL095W, strain BCK1, active compounds read low",0.981
same,normalized growth,"locus YJL115W, strain asf1, active compounds read low",0.994
same,normalized growth,"locus YJL129C, strain trk1, active compounds read low",0.976
same,normalized growth,"locus YJL134W, strain LCB3, active compounds read low",0.975
same,normalized growth,"locus YJL154C, strain vps35, active compounds read low",0.996
same,normalized growth,"locus YJL164C, strain tpk1, active compounds read low",0.991
same,normalized growth,"locus YJL166W, strain qcr8, active compounds read low",0.992
same,normalized growth,"locus YJL168C, strain set2, active compounds read low",0.98
same,normalized growth,"locus YJL187C, strain SWE1 (second series), active compounds read low",0.977
same,normalized growth,"locus YJL187C, strain SWE1, active compounds read low",0.997
same,normalized growth,"locus YJR043C, strain POL32, active compounds read low",0.981
same,normalized growth,"locus YKL009W, strain mrt4, active compounds read low",1.02
same,normalized growth,"locus YKL068W, active compounds read low",0.993
same,normalized growth,"locus YKL085W, strain MDH1 (second series), active compounds read low",1
same,normalized growth,"locus YKL085W, strain MDH1, active compounds read low",1
same,normalized growth,"locus YKL160W, strain elf1, active compounds read low",0.987
same,normalized growth,"locus YKL190W, strain CNB1, active compounds read low",0.975
same,normalized growth,"locus YKR001C, strain vps1, active compounds read low",0.996
same,normalized growth,"locus YKR026C, strain gcn3, active compounds read low",0.989
same,normalized growth,"locus YKR091W, strain srl3, active compounds read low",0.994
same,normalized growth,"locus YLL001W, strain dnm1, active compounds read low",1.01
same,normalized growth,"locus YLL026W, active compounds read low",0.984
same,normalized growth,"locus YLL041C, strain sdh2, active compounds read low",1
same,normalized growth,"locus YLR027C, strain aat2, active compounds read low",0.984
same,normalized growth,"locus YLR039C, strain RIC1, active compounds read low",0.863
same,normalized growth,"locus YLR058C, strain SHM2, active compounds read low",0.949
same,normalized growth,"locus YLR102C, strain apc9, active compounds read low",0.972
same,normalized growth,"locus YLR221C, strain rsa3, active compounds read low",1
same,normalized growth,"locus YLR258W, strain gsy2, active compounds read low",0.988
same,normalized growth,"locus YLR262C, strain YPT6 (second series), active compounds read low",0.905
same,normalized growth,"locus YLR262C, strain YPT6, active compounds read low",0.857
same,normalized growth,"locus YLR268W, strain sec22, active compounds read low",0.911
same,normalized growth,"locus YLR320W, strain mms22, active compounds read low",0.988
same,normalized growth,"locus YLR342W, strain FKS1 (second series), active compounds read low",0.915
same,normalized growth,"locus YLR342W, strain FKS1, active compounds read low",1.01
same,normalized growth,"locus YLR357W, strain rsc2, active compounds read low",1.01
same,normalized growth,"locus YLR370C, strain arc18, active compounds read low",0.992
same,normalized growth,"locus YLR371W, strain rom2, active compounds read low",0.901 (active)
same,normalized growth,"locus YLR384C, strain iki3, active compounds read low",1
same,normalized growth,"locus YLR418C, strain cdc73, active compounds read low",0.952
same,normalized growth,"locus YML016C, strain PPZ1, active compounds read low",0.951
same,normalized growth,"locus YML032C, strain rad52, active compounds read low",0.936
same,normalized growth,"locus YML120C, strain ndi1, active compounds read low",0.99
same,normalized growth,"locus YML124C, strain tub3, active compounds read low",0.973
same,normalized growth,"locus YMR058W, strain fet3, active compounds read low",1.01
same,normalized growth,"locus YMR078C, strain ctf18, active compounds read low",0.974
same,normalized growth,"locus YMR125W, strain sto1, active compounds read low",0.995
same,normalized growth,"locus YMR129W, active compounds read low",0.99
same,normalized growth,"locus YMR205C, strain PFK2, active compounds read low",1.01
same,normalized growth,"locus YMR223W, strain ubp8, active compounds read low",0.984
same,normalized growth,"locus YMR231W, strain pep5, active compounds read low",1.01
same,normalized growth,"locus YMR263W, strain SAP30, active compounds read low",0.975
same,normalized growth,"locus YMR307W, strain GAS1, active compounds read low",0.865
same,normalized growth,"locus YNL067W, strain RPL9B, active compounds read low",1.02
same,normalized growth,"locus YNL071W, strain lat1, active compounds read low",0.999
same,normalized growth,"locus YNL153C, strain GIM3, active compounds read low",0.981
same,normalized growth,"locus YNL209W, strain ssb2, active compounds read low",0.984
same,normalized growth,"locus YNL233W, strain BNI4, active compounds read low",0.984
same,normalized growth,"locus YNL248C, strain rpa49, active compounds read low",0.983
same,normalized growth,"locus YNL250W, strain rad50, active compounds read low",1
same,normalized growth,"locus YNL271C, strain bni1, active compounds read low",0.963
same,normalized growth,"locus YNL298W, strain CLA4, active compounds read low",0.97
same,normalized growth,"locus YNL307C, strain MCK1, active compounds read low",0.961
same,normalized growth,"locus YNL322C, strain KRE1 (second series), active compounds read low",0.989
same,normalized growth,"locus YNR049C, strain mso1, active compounds read low",1
same,normalized growth,"locus YNR052C, strain pop2, active compounds read low",0.977
same,normalized growth,"locus YOL006C, strain TOP1, active compounds read low",0.813
same,normalized growth,"locus YOL012C, strain htz1",1.08
same,normalized growth,"locus YOL147C, strain pex11, active compounds read low",0.971
same,normalized growth,"locus YOR001W, strain rrp6, active compounds read low",1
same,normalized growth,"locus YOR061W, strain CKA2, active compounds read low",0.924
same,normalized growth,"locus YOR069W, strain VPS5, active compounds read low",0.981
same,normalized growth,"locus YOR070C, strain gyp1, active compounds read low",1
same,normalized growth,"locus YOR080W, strain dia2, active compounds read low",1
same,normalized growth,"locus YOR083W, strain WHI5, active compounds read low",0.999
same,normalized growth,"locus YOR106W, strain vam3, active compounds read low",1
same,normalized growth,"locus YOR136W, strain idh2, active compounds read low",0.981
same,normalized growth,"locus YOR144C, strain elg1, active compounds read low",0.973
same,normalized growth,"locus YOR184W, strain ser1, active compounds read low",0.922
same,normalized growth,"locus YOR265W, strain rbl2, active compounds read low",1
same,normalized growth,"locus YOR270C, strain vph1, active compounds read low",0.833
same,normalized growth,"locus YOR290C, strain snf2, active compounds read low",0.974
same,normalized growth,"locus YOR316C, strain cot1, active compounds read low",0.965
same,normalized growth,"locus YPL051W, strain arl3, active compounds read low",0.987
same,normalized growth,"locus YPL055C, strain LGE1, active compounds read low",0.884
same,normalized growth,"locus YPL078C, strain atp4, active compounds read low",1
same,normalized growth,"locus YPL106C, strain sse1, active compounds read low",1
same,normalized growth,"locus YPL240C, strain hsp82, active compounds read low",0.999
same,normalized growth,"locus YPR119W, strain clb2, active compounds read low",0.985
same,normalized growth,"locus YPR141C, strain kar3, active compounds read low",0.972
same,normalized growth,"locus YPR163C, strain tif3, active compounds read low",0.956
same,normalized growth,"locus YPR167C, strain met16, active compounds read low",0.986
same,normalized growth,"strain wtn01, active compounds read low",0.936
